Results taken from PubChem BioAssay (Tox21).
Results filed as inconclusive are left out. Unmarked numbers belong to inactive results. Calls of active or inactive are those of the source. The call rests on the fitted dose curve; in most records, active means well fitted curve in the direction sought with a large enough effect in the repeat runs; inconclusive means weak or mixed curves; inactive means no such curve, though single readings can be large; an effect the other way counts as inactive or inconclusive.

experiment: qHTS assay to identify small molecule antagonists of the retinoid acid receptor (RAR) signaling pathway - cell viability counter screen (AID 1159551); conditions: C3RL4 cells viability, ATP luminescence (CellTiter-Glo), 6 h; series mostly up to 92.4 µM; activity change, negative = cytotoxicity: at the top concentration; further: nearly all actives have a fitted effect of over 35% in size
How it was run: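 Cells (C3RL4) are plated, incubated overnight, dosed with compound in DMSO, then given retinol at 1 uM final. After 6 h at 37 C, CellTiter-Glo is added and luminescence read following 30 min at room temperature.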
On the % scale 0 is the no-effect control and ±100 the full control effect.

In order of falling “activity change, negative = cytotoxicity” value:
1. CCCCN(CCCC)CCCOC(=O)c1ccc(N)cc1  9.35% [at 42.5 µM]
2. C[C@@H]1C[C@H]2[C@@H]3CCC4=CC(=O)C=C[C@]4(C)[C@@]3(F)[C@@H](O)C[C@]2(C)[C@H]1C(=O)CO  4.27% [at 42.5 µM]
3. O=C(O)c1ccccc1NCCc1ccccc1  2.82% [at 42.5 µM]
4. CC(C)(O)c1ccccc1CC[C@@H](SCC1(CC(=O)O)CC1)c1cccc(/C=C/c2ccc3ccc(Cl)cc3n2)c1  2.07% [at 42.5 µM]
5. O=C(CCCCCCC(=O)Nc1ccccc1)NO  0.525% [at 42.5 µM]
6. COC(=O)[C@@H]1CC2=CC(=O)CC[C@]2(C)[C@@]23O[C@@H]2C[C@@]2(C)[C@@H](CC[C@@]24CCC(=O)O4)[C@H]13  0.417% [at 42.5 µM]
7. CCC(C(=O)OCCOCCN(CC)CC)c1ccccc1 (configuration not stated)  -0.36% [at 42.5 µM]
8. CCOC(=O)N1CCC(n2c(=O)[nH]c3cc(Cl)ccc32)CC1  -0.599% [at 42.5 µM]
9. CCCCC(=O)O[C@]1(C(=O)CO)CC[C@H]2[C@@H]3CCC4=CC(=O)CC[C@]4(C)[C@H]3[C@@H](O)C[C@@]21C  -1.15% [at 42.5 µM]
10. COc1cc2c(N3CCN(C(=O)Nc4ccc(OC(C)C)cc4)CC3)ncnc2cc1OCCCN1CCCCC1  -1.53% [at 42.5 µM]

In order of falling “activity change, negative = cytotoxicity” value:
1. CCOC(=O)c1ccccc1OC  3.56%
2. NC(=O)Nc1ccc(Cl)c(Cl)c1  2.63%
3. O=C(CS)OCCOC(=O)CS  2.45%
4. CC(C)C(OC(=O)c1ccccc1)C(C)(C)COC(=O)c1ccccc1 (configuration not stated)  -0.366%
5. O=C(O)c1cccc(O)c1  -0.373%
6. CCC(C)(C)C1CCC(O)CC1 (configuration not stated)  -0.393%
7. CC1(C)C2=CCCC(C)(C)[C@]23CC[C@H]1C3  -0.433%
8. CCOC(=N)CC(=O)OCC  -1.15%
9. CNC(=S)NC  -3.33%

With `COCc1c(C(C)C)nc(C(C)C)c(/C=C/[C@@H](O)C[C@@H](O)CC(=O)O)c1-c1ccc(F)cc1` the Potency was “inactive”.

experiment: qHTS assay to identify small molecule antagonists of the retinoic acid receptor (RAR) signaling pathway (AID 1159552; further: nearly all actives have a fitted effect of over 50% in size; further: potency means the concentration at half of the fitted maximal effect); conditions: C3RL4 RARE luciferase reporter, retinol-stimulated, 6 h; series mostly up to 92.4 µM; activity, negative = inhibition: at the top concentration
How it was run: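 Readout: luciferase luminescence, 30 min post-reagent at RT. Setup: C3RL4 RARE reporter cells, compounds plus retinol 1 uM final, 6 hr incubation at 37 C and 5% CO2.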

For `O=C(CS)OCCOC(=O)CS`, the Potency was 27.3 µM (active).
For `Cc1cc(O)c(C(C)C)cc1Cl`, the Potency was “inactive”.
In the case of `COCc1c(C(C)C)nc(C(C)C)c(/C=C/[C@@H](O)C[C@@H](O)CC(=O)O)c1-c1ccc(F)cc1`, the Potency is reported as “inactive”.

In order of rising “activity, negative = inhibition” value:
1. CCCCC(=O)O[C@]1(C(=O)CO)CC[C@H]2[C@@H]3CCC4=CC(=O)CC[C@]4(C)[C@H]3[C@@H](O)C[C@@]21C  -24.2% [at 42.5 µM]
2. C[C@@H]1C[C@H]2[C@@H]3CCC4=CC(=O)C=C[C@]4(C)[C@@]3(F)[C@@H](O)C[C@]2(C)[C@H]1C(=O)CO  -9.21% [at 42.5 µM]
3. CCOC(=O)N1CCC(n2c(=O)[nH]c3cc(Cl)ccc32)CC1  -4.4% [at 42.5 µM]
4. COc1cc2[nH]c(=O)[nH]c(=O)c2cc1OC  -4.35% [at 42.5 µM]
5. CCC(C(=O)OCCOCCN(CC)CC)c1ccccc1 (configuration not stated)  1.73% [at 42.5 µM]
6. COC(=O)[C@@H]1CC2=CC(=O)CC[C@]2(C)[C@@]23O[C@@H]2C[C@@]2(C)[C@@H](CC[C@@]24CCC(=O)O4)[C@H]13  2.3% [at 42.5 µM]
7. CCN(Cc1cccc(S(=O)(=O)O)c1)c1ccc(C(=C2C=CC(=[N+](CC)Cc3cccc(S(=O)(=O)[O-])c3)C=C2)c2ccccc2)cc1  2.6% [at 42.5 µM]
8. CCCCN(CCCC)CCCOC(=O)c1ccc(N)cc1  4.24% [at 42.5 µM]
9. Cc1nc2ccccn2c(=O)c1CCN1CCC(C(=O)c2ccc(F)cc2)CC1  5.42% [at 42.5 µM]
10. O=C(CCC1CCN(Cc2ccccc2)CC1)c1ccc2c(c1)NCCCC2  6.8% [at 42.5 µM]
11. O=C(O)c1ccccc1NCCc1ccccc1  107% [at 42.5 µM]

In order of falling “activity, negative = inhibition” value:
1. O=C(O)c1cccc(O)c1  51.5%
2. CC(C)CCCC(=O)O  9.48%
3. CCC(C)(C)C1CCC(O)CC1 (configuration not stated)  7.03%
4. CC(C)C(OC(=O)c1ccccc1)C(C)(C)COC(=O)c1ccccc1 (configuration not stated)  5.06%
5. CC1(C)C2=CCCC(C)(C)[C@]23CC[C@H]1C3  -1.29%
6. CC(C)C(=O)O  -2.92%
7. CCOC(=O)c1ccccc1OC  -3.04%
8. CCOC(=N)CC(=O)OCC  -8.57%
9. CC(C)CCCCCCOC(=O)CCCCC(=O)OCCCCCCC(C)C  -12.1%
10. C=CC(C)(O)CCCC(C)CCCC(C)CCCC(C)C (configuration not stated)  -14%
11. NC(=O)Nc1ccc(Cl)c(Cl)c1  -15.1%
12. CCCCC/C(=C\c1ccccc1)CO  -16.3%
13. CNC(=S)NC  -28.6%
